Screening data: PubChem, National Center for Advancing Translational Sciences (NCATS)
ALDH1A1 inh – blocks purified human ALDH1A1 activity; AID 1030; Purified ALDH1A1, NADH fluorescence, propionaldehyde substrate; Potency, µM (doses to about 75.3 µM), for the others: top-dose activity, negative = inhibition, actives largely listed as inhibitors; 220,000 compounds, 7.3% hits; P00352;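 note: potency is the fitted concentration of half-maximal effect; plate controls were no enzyme wells and a reference inhibitor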
JMJD2E inh – blocks human JMJD2E demethylase activity. JMJD2E catalytic domain, FDH-coupled NADH fluorescence (FDH is formaldehyde dehydrogenase). AID 2147. Potency, µM (doses to about 57.1 µM), for the others: at the top dose activity change, negative = inhibition, hits mostly inhibitors. 230,000 compounds, 1.6% hits. B2RXH2;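 note: potency is the fitted concentration of half-maximal effect; 0% = wells with enzyme and -100% = buffer wells without enzyme; nearly all actives have a fitted effect of over 50% in size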
Target sequence (B2RXH2 1-337 limits assumed): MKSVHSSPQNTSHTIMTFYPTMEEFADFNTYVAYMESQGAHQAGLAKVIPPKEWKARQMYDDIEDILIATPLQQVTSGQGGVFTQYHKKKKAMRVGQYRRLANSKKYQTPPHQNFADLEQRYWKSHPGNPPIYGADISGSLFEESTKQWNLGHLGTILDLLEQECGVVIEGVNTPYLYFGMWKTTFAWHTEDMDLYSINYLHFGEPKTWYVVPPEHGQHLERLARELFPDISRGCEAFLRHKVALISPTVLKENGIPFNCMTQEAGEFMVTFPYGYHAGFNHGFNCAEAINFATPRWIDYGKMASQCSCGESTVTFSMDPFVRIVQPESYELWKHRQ
PNC inhibitor – perinucleolar compartment assembly inhibition | PC3M PTB-GFP, PNC prevalence imaging, 16 h; active compounds read low | activity change (PNC), negative = inhibition, % at 10 µM | 140,000 compounds, 3.1% hits | AID 2417;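 active = readout at or below -70, meaning at least 70% loss of cells showing the perinucleolar compartment, a nuclear body marking cancer cells; inconclusive = readout between -30 and a set limit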;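 note: plate controls were DMSO wells for no effect and camptothecin positive control wells for full effect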
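PC3M cells stably expressing PTB-GFP, 750–1000 cells/well, treated 16 h at 37 °C with compound (23 nl of library stock), in duplicate. After paraformaldehyde fixation and Hoechst stain, imaged at 20x; PNC prevalence scored by image analysis.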
HPGD block – HPGD (human) dehydrogenase inhibition. Potency, µM, inactives show at the highest dose activity change, negative = inhibition, usual class: inhibitors. AID 894. 150,000 compounds, 4.3% hits. purified HPGD, NADH fluorescence kinetic, PGE2 substrate. P15428; note: potency is the fitted concentration of half-maximal effect
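NADH formation kinetics: reaction with 30 uM PGE2 and 1 mM NAD+ (final), 20 nM enzyme, Tris-HCl pH 8 with Tween 20, after 15 min compound preincubation at room temperature. Fluorescence change, last versus first of five reads.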
* hit, by the source's call; ? = inconclusive; nt = no result shown; [ ] = another dose, or the depositor's remark. Only some compounds are listed: those with a hit (about 11% of all), similar ones and a draw of the others. Unless noted, calls come from the whole dose curve; as a rule, active = well fitted inhibition curve with a large enough effect (not every such curve was filed as active); inconclusive = small, poorly fitted or top-dose-only effect, or another doubt; inactive = no such curve, though single readings can be large or run the other way. Unless noted, % is set by controls: 0 for no effect and ±100 for the full control effect.

SMILES	ALDH1A1 inh	JMJD2E inh	PNC inhibitor	HPGD block
CCCN1C(=O)/C(=C/c2ccc(C)s2)NC1=S	8.9µM*	6%	?	-16%
CC(C)c1nc(SCC(=O)c2ccc(F)cc2)c2ccccc2n1	20µM*	-19%	nt	nt
c1nc(NCC2(N3CCOCC3)CCCCC2)c2ccsc2n1	4%	-3%	-100*	-18%
COc1ccc(CCN2C(=O)CS/C2=N\NC(=O)c2ccc(C(C)(C)C)cc2)cc1OC	-12%	1%	8	1%
COc1ccc(C(=O)Nc2ccccc2)cc1[N+](=O)[O-]	20µM*	nt	nt	-7%
Cc1cc(N)n(-c2ccc(S(=O)(=O)c3ccc(C(C)C)cc3)cc2)n1	35µM*	4%	nt	nt
N#Cc1c(-c2ccco2)nc(SCC(=O)Nc2ccc(S(N)(=O)=O)cc2)[nH]c1=O	7%	-4%	43	-7%
CCOC(=O)N1CCC(N2C(=O)c3ccccc3C2Nc2ccc(S(=O)(=O)N(CC)CC)cc2)CC1 (centres undefined)	0.2µM*	8%	nt	nt
CCc1ccc(C(=O)CSc2n[nH]c(C)n2)cc1	11µM*	?	-30	35µM*
O=C(c1ccco1)N1CCC[C@@]2(CCN(c3ccncc3)C2)C1	-5%	nt	nt	-12%
O=C(N/N=C/c1ccc(Cl)cc1)c1sccc1OCc1ccc(F)cc1	4%	2%	-119*	2%
O=c1nc(/C=C/c2cc([N+](=O)[O-])ccc2Cl)cc(C(F)(F)F)[nH]1	?	-1%	-27	3.2µM*
COc1ccc(C2C(C#N)=C(N)Oc3c2sc2nc(C)cc(C)c32)cc1 (centres undefined)	-1%	?	14	-6%
COc1ccc2c(CC(=O)Nc3ccc(OC)c(S(=O)(=O)N4CCOCC4)c3)coc2c1	-2%	12%	?	-14%
COc1ccccc1NC(=O)Cn1c(CCC(=O)O)ccc1-c1ccccc1	4%	?	nt	nt
COc1ccccc1CCNC(=O)c1ccc(C)o1	-2%	-2%	30	8.9µM*
CCn1nnnc1-c1ccc(OC)c(S(=O)(=O)Nc2ccc(C)c(C)c2)c1	7.1µM*	-2%	?	-6%
CCn1c(COc2ccccc2C)nnc1SCC(=O)N1CCN(c2ccccc2)CC1	8%	7%	?	-11%
O=C(NNc1cccc(Cl)n1)Nc1cccc(C(F)(F)F)c1	20µM*	7%	42	-17%
CCCCCn1c(SCc2cccc(C)c2)nc2c1c(=O)[nH]c(=O)n2C	nt	8%	nt	nt
Cc1ccc(C)c(C(=O)CSc2n[nH]c(C(C)C)n2)c1	-5%	2%	-8	16µM*
Cc1ccc(-n2ncc3c(NCC4CCCO4)ncnc32)c(C)c1 (centres undefined)	-11%	-11%	38	2.2µM*
CCCCOC(=O)Nc1ccccc1C(=O)N1CCCC1	?	-5%	-113*	-1%
Cc1ccc(OCCSc2nc3ncnc(N)c3[nH]2)cc1	7%	2%	nt	nt
COC(=O)c1ccc(NC(=O)CN2C(=O)CCC2=O)cc1	?	11%	14	32µM*
SMILES	ALDH1A1 inh	JMJD2E inh	PNC inhibitor	HPGD block
COC(=O)/C(=C(/F)SCC(C)=O)C(F)(F)F	?	2%	-26	-12%
N[C@@H](CC(=O)O)C(=O)O	?	7%	nt	-2%
COc1ccc(NC(=O)N2CCC3(CC2)CCN(C(=O)c2cnccn2)CC3)cc1	-12%	nt	nt	-5%
COc1ccc(CC(=O)NC2CCN(Cc3nnnn3C(C)(C)C)CC2)cc1OC	25µM*	-1%	?	-6%
O=C(Nc1ccccc1)N1CCCC2(CCN(C(=O)c3csnn3)CC2)C1	2%	nt	nt	0%
COCCNC(=S)NNc1ccc(Cl)c(C(=O)O)c1	8.9µM*	?	nt	nt
CC12CCC(C(=O)NCCCN3CCOCC3)(C(Br)C1=O)C2(C)C (centres undefined)	nt	2%	nt	nt
O=C1O[C@@H]([C@@H](O)CO)[C@@H](O)[C@H]1O	8%[20.9 µM]	-7%[25.5 µM]	nt	-8%
CCn1c(SCC(=O)NCCc2ccc(F)cc2)nnc1-c1cccs1	5%	-7%	47	-12%
CC(Nc1oc(-c2ccccc2)nc1-c1cccc2ccccc12)c1ccccc1 (centres undefined)	-12%	-22%	nt	-4%
COc1cc(NC(=O)c2cccs2)c(OC)cc1NC(=O)CCC(=O)Nc1ccc2ncccc2c1	0%	?	nt	nt
